Mtb UGM inh = M. tuberculosis UGM enzyme inhibitors, primary screen, biochemical, fluorescence polarization, single point. purified UGM, fluorescence polarization probe displacement. inhibition, % at 10 µM. 320,000 compounds, 0.06% hits. AID 504406, 2011; in the data active = inhibition above about 10%, passing the limit was not always enough; inconclusive = no clear call, values can overlap the other calls
Rv3671c protease = Rv3671c serine protease inhibitors, primary screen, biochemical, fluorescence polarization, M. tuberculosis H37Rv; inhibition, % at 5.96 µM; 320,000 compounds, 0.048% hits; P9WHR9; in the data active = inhibition above about 38%;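 note: extracellular domain of Rv3671c used as enzyme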
Target sequence (P9WHR9 whole entry, looked up, the tested form may be a part): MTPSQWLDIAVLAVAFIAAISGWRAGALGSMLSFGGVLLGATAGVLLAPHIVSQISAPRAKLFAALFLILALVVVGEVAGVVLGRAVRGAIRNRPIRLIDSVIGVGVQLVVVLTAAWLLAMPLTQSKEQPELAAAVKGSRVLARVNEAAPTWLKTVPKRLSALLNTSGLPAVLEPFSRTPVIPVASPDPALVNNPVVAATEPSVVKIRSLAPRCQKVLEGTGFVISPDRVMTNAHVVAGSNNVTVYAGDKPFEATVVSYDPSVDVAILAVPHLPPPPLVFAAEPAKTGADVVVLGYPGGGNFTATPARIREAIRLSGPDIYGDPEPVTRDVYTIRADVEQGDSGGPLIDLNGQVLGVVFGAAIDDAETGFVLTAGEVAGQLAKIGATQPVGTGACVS
Mtb bLac sens = beta-lactam sensitization of Mtb H37Rv, H37Rv | M. tuberculosis H37Rv growth with meropenem, percent inhibition | inhibition, % at 25 µM | 330,000 compounds, 0.27% hits; call rule not given here;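 note: growth measured after seven days incubation then overnight dye step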
GDH-TPI inh = GDH-TPI coupling enzyme inhibitors, primary screen, artefact control for M. tuberculosis FBA inhibitor project, biochemical, absorbance, full deck | 360,000 compounds, 1.2% hits | GDH-TPI coupled enzyme counterscreen, NADH absorbance | AID 588335, 2011 | inhibition, % at 4.8 µM; in the data active = inhibition above about 30%
FBA Mtb inh = Mtb FBA enzyme inhibitors, primary screen, biochemical, fluorescence, strain H37Rv; AID 588726, 2011; purified M. tuberculosis FBA, fluorescence read-out; 360,000 compounds, 2.3% hits; inhibition, % at 1 µM; in the data active = inhibition above about 27%
RecA splice inh = Mtb RecA intein splicing inhibitors, primary screen, biochemical, fluorescence, HTS; cell-free RecA intein splicing; inhibition, % (concentration not given with the values); 290,000 compounds, 0.75% hits; Protein RecA (Mycobacterium tuberculosis (strain ATCC 25618 / H37Rv)), P9WHJ3; in the data active = inhibition above about 30%; inconclusive = no clear call, values can overlap the other calls
Numbers stand for hits; i = inactive; ? = inconclusive; nt = no result shown; + = active, no number; ! = not confirmed by another sample. An excerpt weighted towards active compounds, which were near 4% of everything screened.

SMILES	Mtb UGM inh	Rv3671c protease	Mtb bLac sens	GDH-TPI inh	FBA Mtb inh	RecA splice inh
CN1C(=O)C(=Cc2ccccc2Oc2ccc(Cl)cc2)C(=O)N(C)C1=O	i	i	i	i	130.8	i
O=C(Nc1c(-c2ccccc2)nc2ccccn12)c1ccco1	i	i	i	i	i	i
Cc1nn(C)cc1CN(C)C(=O)c1cc(-c2ccccc2)nc2ccc(Br)cc12	i	i	i	i	i	i
Cc1[nH]c2c(C)cccc2c1CCNC(=O)c1ccc2c(c1[N+](=O)[O-])C(=O)c1ccccc1C2=O	i	i	i	i	i	i
CS(=O)(=O)NNC(=O)c1sccc1OCc1ncc(C(F)(F)F)cc1Cl	i	i	i	i	i	i
COc1cc(/C=C2\SC(N3CCc4ccccc4C3)=NC2=O)cc(OC)c1OC	i	i	i	i	i	i
C[C@H](CO)N1C[C@H](C)[C@@H](CN(C)CC2CCCCC2)Oc2c(NC(=O)Cc3ccccc3)cccc2C1=O	nt	i	i	i	i	nt
COc1ccc(/C=C/C(=O)NC(=S)NNC(=O)Cc2cccs2)cc1	i	i	i	40.7	i	i
O=C(N/N=C/c1cc2cc3c(cc2nc1Cl)OCO3)c1ccncc1	i	i	i	69	i	i
C[C@H](CO)N1C[C@H](C)[C@H](CN(C)S(=O)(=O)c2cccs2)OCc2cnnn2CCCC1=O	nt	nt	nt	i	i	nt
O=C(O)c1cc(-c2cccs2)nc2ccc(F)cc12	i	i	i	i	+	i
N#Cc1nc(-c2cccs2)oc1NCC1CCCO1 (stereo not drawn)	i	i	i	i	+	i
COc1ccc2c(c1O)-c1c(OC)c(OC)cc3c1[C@H](C2)N(C)CC3	i	i	i	i	i	nt
CCOC(=O)c1nnc(-c2cccs2)nc1NC(C)C	i	i	i	31	i	i
Cc1ccc(S(=O)(=O)N2C[C@H]3C(=O)C[C@@H](c4ccccc4C)N(S(=O)(=O)c4ccc(C)cc4)[C@H]3C[C@H]2c2ccccc2)cc1	nt	nt	nt	nt	i	nt
COc1ccc(-c2ccc(C#N)c(OC)n2)cc1	i	i	i	i	+	i
COc1cccc(NC(=O)CN(C)C(=O)c2ccc(NC(=O)CC3SC(N4CCCC4)=NC3=O)cc2)c1 (stereo not drawn)	nt	nt	nt	i	i	nt
CCCN(CCC)CCCNC(=O)c1cc2cc3ccc(OC)cc3nc2o1	i	i	i	32	+	i
CCOC(=O)c1c(C)[nH]c(C(=O)COC(=O)c2ccc([N+](=O)[O-])o2)c1C	i	i	i	i	i	nt
O=C1N/C(=C/c2ccco2)C(=O)N1Cc1ccccc1F	i	i	i	33.1	i	i
CCN1C(=S)N[C@@H](CCc2ccccc2)C(C(=O)OC)=C1C	i	i	i	i	i	i
COc1cccc(CCNC(=O)CCc2nnc(-c3cc(C)oc3C)o2)c1	i	i	i	i	i	i
O=C(CN1CCN(c2ccc(C(F)(F)F)cn2)CC1)NCc1ccc2c(c1)OCO2	i	i	i	i	i	i
CCC(C)(C)NC(=O)CN(Cc1ccc(OC)cc1)C(=O)CCC(=O)Nc1nccs1	i	i	i	i	i	i
CNc1ccc(/C=C\CCCO)cn1	nt	nt	nt	i	114.9	nt
SMILES	Mtb UGM inh	Rv3671c protease	Mtb bLac sens	GDH-TPI inh	FBA Mtb inh	RecA splice inh
CCN(CC)S(=O)(=O)c1ccc(N/N=C/c2ccc(O)cc2O)nc1	i	i	i	40	i	i
COc1ccc(CN2CCN(c3ccccn3)CC2)c(OC)c1C	i	i	i	i	+!	i
CCc1ccc(N(C(=O)c2snc(C(N)=O)c2N)C(C(=O)NC2CCCC2)c2ccco2)cc1 (stereo not drawn)	i	i	i	i	i	i
COc1cccc(OC)c1OCC(=O)Nc1ccc(S(=O)(=O)N2CCCC2)cc1	i	i	i	i	i	nt
CCC(C)Nc1nc(Cl)nc(N(C#N)CN2C(=O)c3ccccc3S2(=O)=O)n1 (stereo not drawn)	i	i	i	i	i	37
CCN(C[C@H]1N[C@@](CC)(C(=O)OC)[C@H]2C(=O)N(Cc3ccccc3)C(=O)[C@@H]12)C(=O)NC(C)C	i	i	i	i	i	nt
O=C(Nc1cccc(F)c1)c1c(O)c2ccccc2[nH]c1=O	i	i	i	32	i	i
Cc1ccc(-c2sc(-c3ccccc3)nc2CC(=O)Nc2ccccc2F)cc1	i	i	i	i	i	i
Cc1cc2c(cc1S(=O)(=O)CCC(=O)NCCc1ccccc1)OCC(=O)N2	i	i	i	i	i	i
N#C/C(=C\c1ccco1)C(=O)Nc1cccc2ncccc12	i	i	i	33	i	i
CCOc1cc2[nH]c(=S)n(CCOC)c(=O)c2cc1OCC	i	i	i	32.7	i	i
COc1ccc(-c2cc(C#N)nc(Cl)n2)cc1	i	i	i	i	i	40.5
CC(C)c1ccc(S(=O)(=O)NC2CCS(=O)(=O)C2)cc1 (stereo not drawn)	i	i	i	i	i	i
COc1cc(O)cc2c1[C@@H]1Oc3c(ccc(O)c3CC=C(C)C)[C@@H]1CO2	i	i	i	i	i	i
CCn1c(/C=C/c2cc[n+](C)cc2)nc2ccccc21	i	i	i	i	i	i
Cc1ccc(NC(=O)CN(C)C(=O)c2cccc(-n3cccc3)c2)cc1	nt	nt	nt	i	i	nt
NC1=NC(=O)/C(=C\C=C\c2ccccc2)S1	i	i	i	i	i	i
CCOC(=O)C1CCN(S(=O)(=O)c2cccc(-c3cn4cccnc4n3)c2)CC1	i	i	i	i	+	i
CCCCC(=O)Nc1ccc(C(=O)NNC(=O)c2ccco2)cc1	i	i	i	i	i	nt
O=C(O)CC/C(=C/c1cccc(NC(=O)c2ccccc2Cl)c1)c1nc2ccccc2s1	nt	nt	nt	37.0	i	nt
C/C(=N\NC(=S)Nc1ccccc1C)c1cc2ccccc2o1	i	i	?	48.8	i	i
O=C(OCc1cccc(C(F)(F)F)c1)c1cc(S(=O)(=O)N2CCOCC2)ccc1F	i	i	i	i	i	i
CN(C)C(=O)c1cccc(-c2cnc3cccnn23)c1	nt	nt	nt	i	132.0	nt
COc1ccc(-c2cc3nc4c(c(N5CCC6(CC5)OCCO6)n3n2)CCC4)cc1	i	i	i	i	i	i
C=CCc1c(C)nc(C)nc1N/N=C/c1ccc(F)cc1	i	i	i	32	i	i
COCC(=O)N/N=C(\C)CC(=O)Nc1ccccc1C(N)=O	i	i	i	i	55.0	i
O=C(NCc1ccco1)c1cccn2c(=O)c3sccc3nc12	i	i	i	i	i	i
CC(=O)c1cc2cc(O)ccc2o1	i	i	i	i	+	i
CS(=O)(=O)c1ccccc1C(=O)Nc1ccc(-c2nc3ccccc3[nH]2)cc1	i	i	i	i	i	i
O=C(N/N=C/C(Cl)=C\c1ccccc1)c1cccs1	i	i	i	i	i	i

Screens deposited in PubChem by several laboratories.
